Compound activity as filed in PubChem BioAssay.
HIF-2a inh: blocks HIF-2a reporter activity | 786-0 RCC cells HIF-2a reporter, luciferase luminescence, overnight | inhibition, % at 18.8 µM | 0.72% of 360,000 active;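 active means inhibition of the luminescence signal of 40% or more relative to plate controls, in a single-dose primary screen at 18.75 µM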
LMP1 NFkB inh: reduces LMP1-driven NF-kappaB luciferase signal; LMP1-induced NF-kappaB luciferase reporter cells, luminescence; inhibition, % at 12.5 µM; 0.69% of 350,000 active; in the data active means inhibition above about 41%; inconclusive means no clear call, values can overlap the other calls
Peg3 prom inh-1: inhibitors of Peg3 promoter; HeLa PEG-Prom luciferase reporter, luminescence, overnight; inhibition, % at 20 µM; 1.7% of 360,000 active; AID 588405;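 active means inhibition of at least 50% at 20 µM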
CF NFkB inh: inhibitors of cystic fibrosis induced NF-kB. KKLEB NF-kB-GFP reporter, PAF-induced, GFP fluorescence overnight. inhibition, % at 5 µM. 0.86% of 360,000 active. AID 588850;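 active means at least 50% inhibition at 5 µM, scaled per plate between neutral and stimulator controls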;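 further: PAF is a Pseudomonas aeruginosa culture filtrate used as stimulus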
KKLEB cytotox: CF airway cell cytotoxicity counter-screen | activity change (cytotoxicity), % at 5 µM | 0.36% of 360,000 active | KKLEB CF airway cells viability, ATPlite luminescence, overnight; active compounds read low; cells stimulated with P. aeruginosa culture filtrate;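 active means corrected activity change at or below -50% at 5 µM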
TRPM1 prom inh: reduces MITF-dependent TRPM1 promoter luciferase signal. SK-MEL-5 TRPM1 promoter luciferase, 24 h. 0.83% of 330,000 active. inhibition, % at 12.5 µM;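 active means mean inhibition across replicates of 60% or more, whatever share of single replicates reaches that level; inconclusive means some that reach 60%, reason not given; inactive means mean inhibition across replicates below 60%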
Peg3 prom inh-2: confirmation of Peg3 promoter inhibitors. HeLa PEG-Prom luciferase reporter, luminescence, overnight. inhibition, % at 20 µM. shares compounds with Peg3 prom inh-1. 84% of 1,300 active;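 active means at 20 µM dose, 40% or more inhibition averaged across four replicates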
Large screens that a line does not name were inactive (follow-up assays come after a bar, where shown). Compounds with a hit are over-represented: about 3% of the library has one in this group of screens.

CNCC(O)c1cc(OCc2ccccc2)c(OCc2ccccc2)cc1F (stereo not given)	Peg3 prom inh-1 98.0 | Peg3 prom inh-2 89.4
CC(C)(C)n1nnnc1C(CCc1ccccc1)N1CCC(n2c(=O)[nH]c3ccccc32)CC1 (stereo not given)	Peg3 prom inh-1 83.6 (no result: LMP1 NFkB inh, TRPM1 prom inh) | Peg3 prom inh-2 82.4
CCN(CC)C(=O)Cn1cc(/C=C2\C(=O)NC(=O)N(c3ccccc3F)C2=O)c2ccccc21	HIF-2a inh 43.7, Peg3 prom inh-1 57.6 | Peg3 prom inh-2 91.6
O=C1NC(=O)N(Cc2ccccc2)C(=O)/C1=C\C=C\c1ccco1	HIF-2a inh 45.7, Peg3 prom inh-1 88.9, CF NFkB inh 74.4, KKLEB cytotox -50.9, TRPM1 prom inh 96.3 | Peg3 prom inh-2 62.5
O=S(=O)(O)C(=Cc1ccccc1)c1ccccc1 (tested in a mixture with another compound)	none
Cn1c(=O)c2c(nc(-c3ccc(N(CCCl)CCCl)cc3)n2C)n(C)c1=O	none
O=Cc1cn(Cc2ccc(Br)cc2)c2ccccc12	Peg3 prom inh-1 77.5 | Peg3 prom inh-2 73.9
CCOC(=O)[C@]12Cc3cc(Cl)ccc3[C@H]1N(C)C(=O)c1cc(OC)ccc12	none (no result: LMP1 NFkB inh, Peg3 prom inh-1, CF NFkB inh, KKLEB cytotox, TRPM1 prom inh)
C[C@]12CC[C@H]3C(CCC4(O)CC(O)CC[C@]34C=O)C1=CC[C@H]2c1ccc(=O)oc1 (stereo not given in full)	Peg3 prom inh-1 105.2, TRPM1 prom inh inconclusive | Peg3 prom inh-2 96.9
CCOC(=O)c1cc2ccccc2n1C1CCN(Cc2ccccc2)CC1	none (no result: LMP1 NFkB inh, Peg3 prom inh-1, CF NFkB inh, KKLEB cytotox, TRPM1 prom inh)
O=C(c1cccnc1)N1Cc2ccccc2-n2nncc2C1	none (no result: TRPM1 prom inh)
O=C1NC(=O)N(Cc2ccco2)C(=O)/C1=C/C=C/c1ccco1	HIF-2a inh 87.0, Peg3 prom inh-1 62.9, CF NFkB inh 77.6, TRPM1 prom inh 95.4 | Peg3 prom inh-2 73.1
CC(C)(C)n1nnnc1C(C1CC1)N1CCC(n2c(=O)[nH]c3ccccc32)CC1 (stereo not given)	none (no result: LMP1 NFkB inh, TRPM1 prom inh)
C=Cc1cc(OC)c2c(c1)c(=O)oc1c2cc(OC)c2c(O)ccc(C3OC(C)C(O)C(C)(O)C3O)c21 (stereo not given)	HIF-2a inh 52.4, LMP1 NFkB inh 88.4, Peg3 prom inh-1 105.6, CF NFkB inh 79.2, TRPM1 prom inh 77.6 | Peg3 prom inh-2 98.4
O=Cc1cn(Cc2cccc(F)c2)c2ccccc12	Peg3 prom inh-1 85.2 | Peg3 prom inh-2 65.4
O=C(CCc1ccccc1)N1C[C@H]2C[C@@H](C1)c1cccc(=O)n1C2	none
Cc1ccc(S(=O)(=O)c2nc(-c3ccccc3Cl)oc2N(C)C2CCN(C)CC2)cc1	Peg3 prom inh-1 63.9 (no result: TRPM1 prom inh) | Peg3 prom inh-2 78.2
c1ccc(N2[C@@H]3CC[C@H]2c2ccccc2C3)cc1	none (no result: TRPM1 prom inh)
C[n+]1c(-c2ccccc2)cc(CCCCc2cc(-c3ccccc3)[n+](C)c(-c3ccccc3)c2)cc1-c1ccccc1	none
O=C1NC(=O)C(=Cc2ccc(Sc3ccccc3)o2)C(=O)N1	none
CC(=O)OC1CCC2(C)C(CCC3C4CC(N5CC5)C(C(C)=O)C4(C)CC(=O)C32)C1 (stereo not given)	none
COc1ccc(CC2C(=O)NC(C)C(=O)N(C)C3C(=O)N(C)C(Cc4ccc(O)c(c4)Oc4ccc(cc4)C3O)C(=O)NC(C)C(=O)NC(C)C(=O)N2C)cc1 (stereo not given)	HIF-2a inh 87.0, LMP1 NFkB inh 84.6, Peg3 prom inh-1 96.0, CF NFkB inh 82.1, TRPM1 prom inh 104.2 | Peg3 prom inh-2 98.4
Cc1cc(N2CCOCC2)ccc1/C=C1\C(=O)NC(=O)N(c2ccccc2)C1=O	none
CCN(CCCl)c1cc(CN(C)C)cc(NC(=O)c2ccc(C(=O)Nc3cc(CN(C)C)cc(N(CC)CCCl)c3)cc2)c1	HIF-2a inh 70.0, LMP1 NFkB inh 86.5, Peg3 prom inh-1 101.5, CF NFkB inh 79.7, KKLEB cytotox -88.9, TRPM1 prom inh 98.0 | Peg3 prom inh-2 99.3
Cc1c(C(=O)N2CCC3(CC2)OCCO3)sc2ncnc(N3CCN(c4ccccn4)CC3)c12	Peg3 prom inh-1 71.7 | Peg3 prom inh-2 55.6
